# Screening data as filed in PubChem BioAssay.
# Compounds with a hit are over-represented: about 2.8% of the library has one in this group of screens.
# PAFAH1B2 FP inh: PAFAH1B2 enzyme inhibitors, primary screen, biochemical, fluorescence polarization, human | Platelet-activating factor acetylhydrolase IB subunit alpha2 (Homo sapiens), P68402 | recombinant PAFAH1B2, FP-rhodamine activity probe | inhibition, % at 3.39 µM | 340,000 compounds, 1.2% hits | AID 492953, 2010;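 active means inhibition above the mean of all tested compounds plus 3 SD, cut at about 24% in these data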;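 further: 0% = enzyme with DMSO and 100% = wells lacking PAFAH1B2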
# PAFAH1B3 inh: PAFAH1B3 enzyme inhibitors, primary screen, biochemical, fluorescence polarization, human | Platelet-activating factor acetylhydrolase IB subunit alpha1 (Homo sapiens), Q15102 | inhibition, % at 3.39 µM | 340,000 compounds, 0.28% hits | recombinant PAFAH1B3, FP-rhodamine probe;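 active means inhibition above the screen-wide average of all tested compounds plus 3 SD, cut at about 25% in these data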;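 further: 0% = enzyme with DMSO only and 100% = wells lacking PAFAH1B3 protein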
# Target sequence (Q15102 whole entry, looked up): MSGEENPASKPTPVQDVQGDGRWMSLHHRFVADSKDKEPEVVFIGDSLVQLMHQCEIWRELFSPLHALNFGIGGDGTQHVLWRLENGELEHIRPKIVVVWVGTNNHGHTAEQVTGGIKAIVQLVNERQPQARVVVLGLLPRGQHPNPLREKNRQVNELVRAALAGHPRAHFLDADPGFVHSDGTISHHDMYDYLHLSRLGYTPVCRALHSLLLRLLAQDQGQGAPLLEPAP
# PAFAH2 inh: PAFAH2 enzyme inhibitors, primary screen, biochemical, fluorescence polarization, human; recombinant PAFAH2, FP-rhodamine activity probe; inhibition, % at 3.39 µM; Platelet-activating factor acetylhydrolase 2, cytoplasmic (Homo sapiens), Q99487; 340,000 compounds, 0.99% hits; AID 492956, 2010;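 active means inhibition above the mean over all tested compounds plus 3 SD, cut at about 30% in these data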;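 further: inhibitors block probe labeling of enzyme so polarization drops; 0% = enzyme with DMSO and 100% = wells lacking PAFAH2 protein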
# PME-1 primary: PME-1 inhibitors via competitive probe labeling, primary screen, biochemical, fluorescence polarization, FP-Rh probe, HTS; AID 2130, 2009; inhibition, % at 5.9 µM; Protein phosphatase methylesterase 1 (Homo sapiens), Q9Y570; 320,000 compounds, 0.53% hits; recombinant PME-1;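 active means inhibition above the campaign mean of all compounds plus 3 SD, cut at about 26% in these data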;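 further: competitive labeling of PME-1 active site by serine hydrolase directed probe; 0% = PME-1 with DMSO and 100% = wells lacking PME-1 enzyme; inhibitors block probe labeling so polarization falls and inhibition rises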
# Target sequence (Q9Y570 whole entry, looked up): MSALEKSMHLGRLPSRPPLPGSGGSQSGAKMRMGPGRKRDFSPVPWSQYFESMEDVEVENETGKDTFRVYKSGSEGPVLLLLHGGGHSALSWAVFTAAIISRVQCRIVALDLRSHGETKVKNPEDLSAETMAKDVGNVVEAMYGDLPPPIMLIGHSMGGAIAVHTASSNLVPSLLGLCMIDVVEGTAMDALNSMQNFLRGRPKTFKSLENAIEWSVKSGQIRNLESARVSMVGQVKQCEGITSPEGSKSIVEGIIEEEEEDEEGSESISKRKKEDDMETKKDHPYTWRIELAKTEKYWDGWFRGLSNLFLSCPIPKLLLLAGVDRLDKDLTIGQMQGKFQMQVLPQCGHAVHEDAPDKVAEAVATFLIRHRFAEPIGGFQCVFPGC
# Fam108B inh: mouse Fam108B serine hydrolase inhibitors, primary screen, counter-screen for RBBP9 inhibitor project, biochemical, fluorescence polarization | AID 1947, 2009 | inhibition, % at 9.51 µM | 300,000 compounds, 0.33% hits | recombinant Fam108B, FP-Rh probe fluorescence polarization;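 active means inhibition above the screen mean inhibition plus 3 SD, computed separately per campaign, cut at about 18% in these data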;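 further: inhibitors lower polarization as less probe binds the enzyme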
# pPAFAH inh: pPAFAH enzyme inhibitors, primary screen, biochemical, fluorescence polarization, human; inhibition, % at 3.39 µM; Platelet-activating factor acetylhydrolase (Homo sapiens), Q13093; recombinant pPAFAH, FP-rhodamine probe fluorescence polarization; 330,000 compounds, 1.5% hits;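 active means inhibition above the mean inhibition across the screen plus 3 SD, cut at about 25% in these data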;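 further: inhibitors block binding of the rhodamine activity-based probe so polarization drops; 0% = enzyme with DMSO and 100% = wells lacking pPAFAH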
# * hit, by the source's call; / = not tested or not shown.
SMILES,PAFAH1B2 FP inh,PAFAH1B3 inh,PAFAH2 inh,PME-1 primary,Fam108B inh,pPAFAH inh
O=C(COC(=O)c1cnccn1)c1ccc(Br)cc1,26*,4,3,5,-1,-4
COC(=O)C1=CN(C(C)c2ccccc2)C=C(C(=O)OC)C1c1cc(OC)c(OC)c(OC)c1 (centres undefined),28*,12,4,2,-15,-3
CC(C)c1ccc(/C=N/n2c(COc3ccccc3)n[nH]c2=S)cc1,29*,24,35*,14,6,10
C[C@H](CO)N1C[C@H](C)[C@@H](CN(C)C(=O)Nc2ccc(C(F)(F)F)cc2)Oc2ccc(NS(=O)(=O)c3cccs3)cc2C1=O,2,5,10,/,/,13
CC1(C)CC(NC(=O)C2CCC(=O)N(Cc3ccccc3F)C2)CC(C)(C)C1 (centres undefined),28*,15,3,/,/,/
O=[N+]([O-])c1ccc(S(=O)(=O)NNC(=S)NCCc2ccccc2)cc1,42*,6,2,2,0,7
Cc1ccc(SCC(=O)NNC(=O)c2cncc(Br)c2)cc1,29*,10,-4,/,/,2
CCCCC1=CC2=CC(=O)C(C)(OC(=O)c3cnc4ccccc4n3)C(=O)C2=CO1 (centres undefined),/,/,/,31*,19*,57*
COC(=O)c1sc(-c2ccc(C(C)(C)C)cc2)cc1NC(=O)CCC(=O)O,/,/,/,-11,-13,26*
O=C1C=CC(=C(c2ccc(O)cc2)c2ccc(O)cc2)C=C1,24*,10,-1,5,/,5
COC(=O)c1cc2c(-c3ccccc3)c(C)c3ccccn3c-2c1C(=O)OC,1,5,11,5,6,12
CC(C)C(=O)Nc1ccccc1C(=O)OCC(=O)c1ccc2c(c1)OCCO2,-2,-6,-1,3,-6,1
COc1cc(CN2CCC(n3nccc3NC(=O)CCCc3ccccc3)CC2)ccc1F,4,0,0,-4,0,2
CC1CCCCC1NC(=O)CN1c2cccc3cccc(c23)S1(=O)=O (centres undefined),3,9,-1,9,/,4
COc1ccccc1NC(=O)COC(=O)c1ccc2c(c1)OCCO2,2,-2,6,1,/,3
COC(=O)C1=C(C)N(C)C(=O)NC1c1cc2c(cc1[N+](=O)[O-])OCO2 (centres undefined),15,5,-14,1,7,16
CC1(OC(=O)c2ccco2)C(=O)C=C2C=C(c3ccc(C#N)cc3)OC=C2C1=O (centres undefined),/,/,/,0,1,52*
Cc1cccc(OCc2nnc(-c3ccc(F)cc3)o2)c1,1,3,-1,-4,/,0
Cc1cccc(C)c1NC(=O)COC(=O)c1ccc2c(c1)OCO2,2,-4,28,-2,3,5
C=CCNC(=O)CSCc1ccc(Br)cc1,27*,2,2,-5,-4,1
COc1ccc(CCNC(=O)c2nnc(Cc3c(F)cccc3Cl)o2)cc1OC,4,3,6,4,-3,3
CCN(c1ccccc1)S(=O)(=O)c1cccc(C(=O)NCC(c2ccco2)N2CCCCC2)c1 (centres undefined),5,-2,4,/,/,/
Cc1ccc([C@@H]2CC=C(C(=O)O)[C@H](c3ccc(C(C)(C)C)cc3)N2S(=O)(=O)c2ccc(C)cc2)cc1,87*,-3,-1,/,/,15
Cc1nc(N)sc1-c1csc(N(C)c2ccc(O)cc2)n1,3,6,5,-4,-2,27*
CC(C)c1cc(NCCOCCO)n2c(nc3ccccc32)c1C#N,3,-3,12,1,2,11
SMILES,PAFAH1B2 FP inh,PAFAH1B3 inh,PAFAH2 inh,PME-1 primary,Fam108B inh,pPAFAH inh
C/C(CC(=O)Nc1ccc(N(C)C)cc1)=N\NC(=O)c1ccc(C(C)(C)C)cc1,9,10,37*,-2,2,5
CCCOc1ccc(C(=O)CCC(=O)NNC(=O)c2cccs2)cc1,-7,6,-8,1,/,9
CC1CCN(S(=O)(=O)c2ccc(S(=O)(=O)N3CCCC3)cc2)CC1,-1,-1,-9,-1,0,5
O=Cc1ccc(C(=O)OCC(=O)Nc2ccc(F)cc2F)cc1,2,3,47*,-7,-4,8
O=c1cc(-c2ccccc2)[nH]n2cnnc12,1,7,-2,-1,-4,-6
COC(=O)c1ccc(CNC(=O)COC(=O)CCN2C(=O)C3CC=CCC3C2=O)cc1 (centres undefined),-1,-2,-2,-1,2,7
COc1ccc(NCC(O)COc2ccc(C(C)(C)C)cc2)cc1 (centres undefined),27*,8,0,12,4,12
Cc1nc2c(C(=O)NCCc3ccccc3Cl)c[nH]n2c(=O)c1Cl,11,7,13,12,11,25*
O=C(O)Cn1cc(/C=c2/sc3nc4ccccc4n3c2=O)c2ccccc21,11,13,13,31*,9,14
CCC(C)(C)n1nnnc1C(c1ccncc1)N1CCC(Cc2ccccc2)CC1 (centres undefined),0,7,-7,0,4,26*
CCOc1ccc(NC(=O)c2cc3n(n2)C(C(F)(F)F)CC(c2ccco2)N3)cc1 (centres undefined),-2,1,4,-4,7,33*
COc1ccccc1/C=C(/NC(=O)c1ccccc1)C(=O)NCCN1CCOCC1,5,-7,2,-4,-3,1
CCOC(=O)c1c(-c2ccccc2)csc1NC(=O)/C(C#N)=C/c1ccc(OC)c(OC)c1,0,-3,-7,5,-2,17
CCc1nc(Nc2ccc3c(c2)OCO3)c2oc3ccccc3c2n1,4,1,8,31*,3,12
CC1(OC(=O)CCc2ccccc2)C(=O)C=C2C=C(c3ccc(C#N)cc3)N(Cc3ccco3)C=C2C1=O (centres undefined),4,-6,-3,1,6,33*
CCOc1ccc(/C=C/C(=O)OCC(=O)Nc2cccc(S(=O)(=O)N3CCCC3)c2)cc1,-2,-5,25,-25,/,-3
CCn1c(/C=C/c2c[nH]c3ccccc23)nc2ccccc2c1=O,5,9,0,44*,3,0
O=C(/C=C\c1ccco1)NC(=S)Nc1ccccc1O,1,6,-2,4,4,33*
